High-throughput results deposited in PubChem BioAssay by The Scripps Research Institute Molecular Screening Center.
hcDAF-12 act: H. contortus DAF-12 nuclear receptor activators, primary screen, cell-based, luminescence, HEK293, lit1-tk-luc reporter. activation, % at 6.8 µM. AID 652067, 2013. hit rate 1.4% among 370,000. HEK293 hcDAF-12 lit1-tk-luc reporter; 0% DMSO, 100% Δ7-dafachronic acid;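 active means activation above the mean of all tested compounds plus 3 SD, cut at about 5.5% in these data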;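 further: 100% = response to 3 µM Δ7-dafachronic acid high control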
DAX1 inh-1: DAX1 (NR0B1) inhibitors on StAR promoter, primary screen, cell-based, luminescence, SF-1 (NR5A1), full-length DAX-1; HEK293T StAR-luciferase reporter, SF-1/DAX-1 repression relief; hit rate 1.1% among 370,000; AID 652010, 2013; inhibition, % at 6.8 µM;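 active means inhibition above the mean over all tested compounds plus 3 SD, cut at about 3.6% in these data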;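 further: 0% = DAX-1 cells with DMSO and 100% = cells lacking DAX-1 with DMSO; higher inhibition means more luminescence from relief of DAX-1 repression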
DAX1 inh-2: DAX1 (NR0B1) inhibitors, primary screen, cell-based, HEK293, Gal4-DAX1, luciferase luminescence; AID 504766, 2011; Nuclear receptor subfamily 0 group B member 1 (Homo sapiens), P51843; HEK293 Gal4-DAX1 luciferase reporter; hit rate 0.99% among 340,000; inhibition, % at 6.75 µM;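 active means inhibition above the mean over all tested compounds plus 3 SD, cut at about 4.2% in these data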;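 further: 0% = DAX1-transfected cells with DMSO and 100% = empty-vector control cells with DMSO; inhibition shows as a rise in luminescence from relieved DAX1 repression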
hgDAF-12 ag: H. glycines DAF-12 receptor agonists, primary screen, cell-based, luminescence, HEK293, GAL4 fusion, UAS-luciferase | Nuclear hormone receptor DAF-12 (Heterodera glycines), GAL4 fusion | HEK293 GAL4-hgDAF12 UAS-luciferase reporter, agonist luminescence; normalized to butyrate control | activation, % at 6.8 µM | hit rate 1.8% among 370,000 | AID 687014, 2013;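 active means activation above a cutoff set at the mean of all screened compounds plus 3 SD, cut at about 10% in these data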;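 further: 0% = DMSO wells and 100% = sodium butyrate wells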
Wee1 degr inh: Wee1 degradation inhibitors, primary screen, cell-based, HeLa, Wee1K328M-luciferase, luminescence. Wee1-like protein kinase (Homo sapiens), P30291. AID 1321, 2008. hit rate 1.2% among 220,000. HeLa Luc-Wee1K328M stability; 100% = proteasome inhibitor MG132 effect. reporter increase, % at 5 µM;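 active means activation above the mean of all tested compounds plus 3 SD, set per screening run, cut at about 8.8% in these data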;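 further: cells exposed to compound for 20 h before luminescence read; 0% = DMSO alone and 100% = MG132 at 30 µM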
Target sequence (P30291 whole entry K328M): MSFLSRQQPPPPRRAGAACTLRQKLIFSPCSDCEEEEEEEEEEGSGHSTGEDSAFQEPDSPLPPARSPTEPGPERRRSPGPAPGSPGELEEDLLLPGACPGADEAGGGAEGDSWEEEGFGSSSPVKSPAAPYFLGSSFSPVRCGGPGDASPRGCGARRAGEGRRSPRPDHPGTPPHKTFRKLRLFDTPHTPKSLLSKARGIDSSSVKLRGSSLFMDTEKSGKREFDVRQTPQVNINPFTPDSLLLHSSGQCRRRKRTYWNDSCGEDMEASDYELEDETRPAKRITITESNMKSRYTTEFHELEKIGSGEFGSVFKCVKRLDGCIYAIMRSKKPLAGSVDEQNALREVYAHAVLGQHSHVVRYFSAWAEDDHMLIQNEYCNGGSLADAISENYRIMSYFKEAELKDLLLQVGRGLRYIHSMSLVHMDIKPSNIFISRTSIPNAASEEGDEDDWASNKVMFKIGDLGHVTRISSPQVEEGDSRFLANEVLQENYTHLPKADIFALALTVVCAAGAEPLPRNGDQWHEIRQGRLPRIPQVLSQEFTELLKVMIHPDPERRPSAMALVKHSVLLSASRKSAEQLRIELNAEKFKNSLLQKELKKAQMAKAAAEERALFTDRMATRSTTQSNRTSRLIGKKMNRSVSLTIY
ssDAF-12 act: S. stercoralis DAF-12 nuclear receptor activators, primary screen, cell-based, luminescence, HEK293, GRIP1 co-expression, lit1-tk-luc; Nuclear hormone receptor DAF-12 (Strongyloides stercoralis); HEK293 ssDAF-12/GRIP1 lit1-tk-luc reporter; % of 3 µM dafachronic acid response; activation, % at 6.8 µM; hit rate 1% among 370,000; AID 652126, 2013;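 active means activation above the mean over all tested compounds plus 3 SD, cut at about 0.9% in these data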;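 further: 0% = DMSO-only wells and 100% = 3 µM delta7-dafachronic acid wells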
hgDAF12 ag: H. glycines DAF-12 receptor agonists, confirmation, cell-based, luminescence, HEK293, GAL4-LBD fusion; activation, % at 6.8 µM; AID 743050, 2013; shares compounds with hgDAF-12 ag; hit rate 80% among 3,300; HEK293 GAL4-hgDAF12 luciferase reporter, agonist mode; percent of butyrate response;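 active means mean activation over triplicate wells above the hit cutoff derived from the earlier primary screen, cut at about 11% in these data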;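 further: 0% = DMSO low control and 100% = 2 mM sodium butyrate high control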
LXR ag 2: LXR agonists, Gal4 luciferase reporter, confirmation, counter-screen for hgDAF-12 agonist project, cell-based, luminescence, HEK293, H. glycines campaign; AID 743051, 2013; 3,300 tested, under 10 active; activation, % at 6.8 µM; shares compounds with hgDAF-12 ag; 24 h;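 active means mean activation of the triplicate above a set limit carried over from the primary screen, none filed active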
* hit, by the source's call; x = no result shown. Rows were chosen to be rich in hits. Some 4.6% of all compounds tested hit in one or more screens of this group.

SMILES	hcDAF-12 act	DAX1 inh-1	DAX1 inh-2	hgDAF-12 ag	Wee1 degr inh	ssDAF-12 act	hgDAF12 ag	LXR ag 2
O=C(N/N=C\c1ccccn1)c1ccccc1O	-0.1	-0.3	0.7	14.7*	3.0	-0.5	3.1	0.2
Cn1c2nc(=O)n(-c3ccccc3)c(=O)c-2nc2c1CCCC2	x	x	0.7	x	x	x	x	x
Cc1ccc2nc(-c3ccc(NC(=O)CN4C(=O)NC(C)(c5ccc(OC(F)F)cc5)C4=O)cc3)sc2c1 (centres undefined)	5.8*	2.5	-1.4	15.3*	2.3	-0.3	14.4*	0.6
COCCCNC(=O)c1ccc2nc([C@@H]3O[C@H](CO)[C@H](O)[C@H](O)[C@H]3O)[nH]c2c1	-1.5	-0.1	x	1.3	x	-0.1	x	x
Cc1ccc(C)c(NC(=O)c2ccc3c(c2)CCN3S(C)(=O)=O)c1	-0.8	0.8	0.6	2.3	x	-0.9	x	x
CCS(=O)(=O)c1ccc(C=NNc2nc3ccccc3o2)cc1	4.0	3.5	2.4	21.1*	x	0.1	15.0*	0.7
O=C(N/N=C\c1ccco1)Nc1cccc(Cl)c1	6.3*	2.4	0.8	13.7*	7.0	0.2	15.9*	0.5
O=C(Cc1ccccc1F)Nc1ccc(SC(F)F)cc1	5.2	2.7	3.5	16.6*	8.1	-0.2	13.9*	0.5
O=C(COC(=O)c1ccccc1Cc1ccccc1)Nc1ccc(SC(F)F)cc1	2.8	2.6	1.4	14.5*	2.1	-0.4	17.3*	0.5
O=C(OCCOc1ccccc1)c1n[nH]c2ccccc12	1.1	1.8	3.2	14.9*	3.1	-0.6	13.3*	0.6
Clc1ccc(-c2nc(-c3cnccn3)no2)cc1	3.8	1.5	x	10.2	0.9	-0.1	x	x
Cc1nn(Cc2c(F)c(F)c(F)c(F)c2F)c(C)c1NC(=O)c1cccc(COc2ccccc2Cl)c1	4.5	1.3	-2.6	19.9*	14.8*	-0.5	9.1	0.4
Cc1ccsc1C(=O)N/N=C/C=C/c1ccccc1[N+](=O)[O-]	-0.2	0.8	0.5	4.9	2.8	-0.6	x	x
CCCCNC(=O)C1(C)CCN1Cc1cc(C)ccc1C (centres undefined)	-0.7	0.1	x	1.1	x	-1.4	x	x
CC(=NNc1ccc([N+](=O)[O-])cn1)c1ccccc1	1.1	2.3	1.1	13.3*	x	0.0	15.9*	0.6
C/C(=N/NC(=O)c1cc(C(C)C)[nH]n1)c1cccs1	6.1*	3.0	0.7	13.7*	0.2	0.2	16.1*	1.0
CN1C(=O)C(c2cn(C)c3ccccc23)(c2cn(C)c3ccccc23)c2cc(F)ccc21	3.2	-0.7	x	13.5*	x	2.4*	2.3	0.0
O=C(NCCc1ccccc1)c1ccc(-c2ccc(F)c(F)c2)c2ccoc12	0.5	0.3	x	-2.7	x	-1.1	x	x
O=C(Nc1ccc(SC(F)F)cc1)c1ccccc1F	4.6	3.9*	6.2*	15.9*	3.4	-0.1	15.4*	0.8
O=c1cc(-c2ccccc2)oc2ccc(O)cc12	2.6	2.1	7.8*	16.7*	7.8	-0.6	13.9*	0.6
CCc1nc2cc3sc(CC)nc3cc2s1	1.9	2.3	-0.1	15.5*	-3.1	-0.1	13.4*	0.7
COc1ccc(Nc2ncnc3c2c(C)c(C)n3CCO)cc1	2.8	3.5	3.1	16.4*	x	0.5	16.8*	0.7
CC(=O)NCCC1CCCCN1C(=O)c1cc(COc2cc(C)ccc2C)on1 (centres undefined)	4.6	1.9	1.4	15.7*	x	0.8	13.3*	0.6
CC1(C)CC(=O)C(C(N)=NC(=O)c2ccccc2)=C(O)C1	-2.2	0.2	-1.5	3.3	2.6	-1.3	x	x
O=C(N/N=C/c1cccc([N+](=O)[O-])c1)c1ccc2c(c1)OCCO2	2.6	2.1	0.9	15.5*	2.0	-0.1	12.3*	0.7
SMILES	hcDAF-12 act	DAX1 inh-1	DAX1 inh-2	hgDAF-12 ag	Wee1 degr inh	ssDAF-12 act	hgDAF12 ag	LXR ag 2
Cc1ccc2nc(-c3ccc(NC(=S)NCCC(C)C)cc3)sc2c1	3.9	3.2	1.9	13.6*	0.7	0.4	15.1*	0.6
CN1CCCC(OC(=O)c2ccc(Cl)cc2)C1 (centres undefined)	-0.1	0.5	0.8	1.2	-4.2	-1.5	x	x
CCOc1ccc(OCCCC(=O)N(CC)CC(=O)Nc2c(F)cccc2F)cc1	0.0	-0.9	0.1	-0.4	x	-1.5	x	x
COC(=O)c1ccc(C(=O)OC)c(NC(=O)C2CC(=O)N(C3CCCC3)C2)c1 (centres undefined)	0.0	-2.1	-0.2	-1.8	x	-0.9	x	x
CSCCC(NC(=O)c1ccccc1)C(=O)N1CC(C)OC(C)C1 (centres undefined)	-1.3	-0.3	1.2	1.5	x	-0.5	x	x
N#Cc1c(SCc2nc3ccccc3[nH]2)nc2c(c1C(F)(F)F)CCC2	x	x	x	x	0.3	x	x	x
CC[N+](CC)=N/N=C1\C=CC[N+]([O-])=C1	1.2	-0.4	x	-0.4	x	-0.1	x	x
COC(=O)c1ccc(/C=C(\C#N)c2ccccn2)cc1	3.0	3.1	5.0*	14.6*	2.4	1.5*	14.0*	0.7
N#Cc1ccccc1NC(=O)COC(=O)c1cccs1	0.9	-0.4	0.0	-2.7	x	-0.6	x	x
O=[N+]([O-])c1cc2ncccc2c2ncccc12	-1.1	-4.3	-3.3	-8.6	x	-1.2	x	x
COc1ccccc1CNc1nc2cc(-c3ccccc3C)sc2c(=O)n1C	-2.3	-0.8	x	-1.3	x	-1.6	x	x
C=CCN1C(=S)CC(c2ccccc2)=Nc2ccccc21	-0.5	-0.1	-1.1	14.4*	x	-0.7	-0.5	0.0
Cc1cccc(NC(=O)c2ccc3c(c2)OCCO3)c1	5.2	1.9	-3.3	16.9*	x	-0.6	17.7*	1.2
CCNC(=O)C1CCCN(C(=O)c2cccc(C#N)c2)CC1 (centres undefined)	1.2	2.4	x	0.7	x	-1.9	x	x
